Data published in ChEMBL document CHEMBL1961873, “Compounds: GSK PKIS; Assays: Nanosyn kinase panel” (2012).

biological target: Cyclin-dependent kinase 1 (Homo sapiens) (UniProt P06493); conditions: at 1 µM
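Note: mean percent inhibition of the CDK1/cyclin B complex.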

Chain of Cyclin-dependent kinase 1 (Homo sapiens) (P06493 whole entry, looked up): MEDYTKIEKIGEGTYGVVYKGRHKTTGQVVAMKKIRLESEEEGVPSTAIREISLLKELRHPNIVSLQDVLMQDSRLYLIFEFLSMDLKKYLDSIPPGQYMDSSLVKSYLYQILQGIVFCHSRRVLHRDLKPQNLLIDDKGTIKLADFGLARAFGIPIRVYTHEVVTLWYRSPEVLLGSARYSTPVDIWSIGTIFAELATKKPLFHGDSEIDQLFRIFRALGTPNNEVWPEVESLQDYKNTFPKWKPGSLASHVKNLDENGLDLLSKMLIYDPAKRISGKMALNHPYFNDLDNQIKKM

Point of comparison: `N#Cc1c(NC(=O)CN2CCOCC2)sc2c1CCCC2`, inhibition 4.23%. Against it:
- CC1=C(C(=O)Nc2cc(Cl)c3[nH]ncc3c2)C(c2ccc(C(F)(F)F)cc2)CC(=O)N1 (centres undefined) — lower, 1.81%
- c1cc(-c2cnn3nc(N4CCOCC4)ccc23)nc(NC2CC2)n1 — higher, 21.7%
- CC(C)COC(=O)c1ccc2c(c1)/C(=C/Nc1ccc(S(N)(=O)=O)cc1)C(=O)N2 — higher, 75.5%
- Fc1ccc(-c2cc(-c3c[nH]nc3-c3ccccn3)ccn2)cc1 — lower, -0.63%
- COC(=O)c1sc(-n2cnc3cc(OC)c(OC)cc32)cc1OCc1ccccc1C(F)(F)F — lower, 1.15%
- Nc1ncc(-c2cccc(S(N)(=O)=O)c2)c2scc(-c3ccc(F)c(Cl)c3)c12 — lower, 2.57%
- Fc1ccc(-c2nn3ncccc3c2-c2ccnc(Nc3ccc4c(c3)OCCO4)n2)cc1 — lower, 0.65%
- COc1cc(Nc2nccc(Nc3ccc4c(C)n[nH]c4c3)n2)cc(OC)c1OC — lower, 3.05%
- O=C(O[C@H]1CN[C@H](C#Cc2cc3ncnc(Nc4ccc(Cc5ccccc5)cc4)c3s2)C1)N1CCOCC1 — lower, 1.96%
- Nc1nc(-c2ccc(F)cc2)c(-c2ccc3ncccc3n2)s1 — higher, 8.07%
- COc1ccc(-c2nn3ncccc3c2-c2ccnc(Nc3ccc4c(c3)OCCO4)n2)cc1 — lower, 1.38%
- CNC(=O)c1cncc(/C=C/c2ccccc2Cl)c1 — lower, 3.2%
- CCn1c(-c2nonc2N)nc2ccccc21 — lower, 0.59%
- NS(=O)(=O)c1ccc(N/N=C2\C(=O)Nc3ccc4ncccc4c32)cc1 — higher, 80.5%
- Nc1nc(-c2cccc(Cl)c2)c(-c2ccc3ncccc3n2)s1 — lower, 2.18%
- c1ccc(-c2nc3n(c2-c2ccc4c(c2)OCO4)CCC3)nc1 — lower, 1.42%
- Cc1ccc(O)cc1Nc1ccnc2cc(-c3ccccn3)ccc12 — lower, 1.83%
- NS(=O)(=O)c1ccc(Nc2ncc(-c3ccccc3)o2)cc1 — higher, 66.2%
- COc1cccc(-n2ncc3c(N/N=C/c4ccc(F)cc4)ncnc32)c1 — higher, 35.5%
- CCc1nn2ncccc2c1-c1ccnc(NC2CC2)n1 — higher, 6.8%
- COc1ccc(CNC(=O)c2ccc(-c3cc(-c4nnc(C)o4)ccc3C)cc2)cc1 — lower, 1.37%
- CCCN(CCS(C)(=O)=O)Cc1ccc(-c2ccc3ncnc(Nc4ccc(OCc5cccc(F)c5)c(Cl)c4)c3c2)o1 — higher, 8.04%
- Cc1ccc2c(-c3ccnc(Nc4ccccc4)n3)c(-c3ccc(F)cc3)nn2n1 — lower, 1.56%
- COc1cc(/C=N/Nc2ncnc3[nH]ncc23)ccc1O — higher, 15.8%
- FC(F)(F)c1cccc(-c2nn3ncccc3c2-c2ccnc(Nc3ccc4c(c3)OCCO4)n2)c1 — lower, 3.23%
- O=S(=O)(CCNCc1ccc(-c2ccc3ncnc(Nc4ccc(OCc5cccc(F)c5)c(Cl)c4)c3c2)o1)c1ccccc1 — lower, 1.65%
- CCn1c(-c2nonc2N)nc2c(C#CC(C)(C)O)ncc(OC3CCNCC3)c21 — lower, 2.34%
- COc1ccc2c(-c3ccnc(Nc4cccc(OC(F)(F)F)c4)n3)cnn2n1 — higher, 41.2%
- CC(C)(CO)CNC(=O)c1ccc2c(c1)/C(=N/Nc1ccc(S(N)(=O)=O)cc1)C(=O)N2 — higher, 74.8%
- NC(=O)c1sc(-n2cnc3ccc(C(F)(F)F)cc32)cc1OCc1ccccc1Br — lower, 1.01%
- COC(=O)Nc1nc2ccc(Oc3ccc(NC(=O)Nc4cccc(Cl)c4)cc3)cc2[nH]1 — lower, 0%
- CS(=O)(=O)CCNCc1ccc(-c2ccc3ncnc(Nc4ccc(OCc5ccccc5)c(C(F)(F)F)c4)c3c2)o1 — lower, 1.7%
- COc1ccc2[nH]c3c4[nH]c5ccc(OC)cc5c4c4c(c3c2c1)C(=O)NC4=O — lower, 3.22%
